{
  "source": "PubChem BioAssay AID588664",
  "about": "(The Scripps Research Institute Molecular Screening Center, 2011)",
  "note": "About 1,400 (0.39%) of roughly 360,000 compounds were called active. The full list was thinned out, with actives kept by preference. Values without a mark were called inactive. Cut-off read from the data, not from the text of the source: active = inhibition above about 5% (passing the limit was not always enough); inactive = the rest.",
  "data": [
    {"biological_target": "Tyrosine-protein kinase ABL1 (Homo sapiens) + Ras and Rab interactor 1 (Homo sapiens) (UniProt P00519+Q13671)", "sequence (P00519 whole entry, looked up)": "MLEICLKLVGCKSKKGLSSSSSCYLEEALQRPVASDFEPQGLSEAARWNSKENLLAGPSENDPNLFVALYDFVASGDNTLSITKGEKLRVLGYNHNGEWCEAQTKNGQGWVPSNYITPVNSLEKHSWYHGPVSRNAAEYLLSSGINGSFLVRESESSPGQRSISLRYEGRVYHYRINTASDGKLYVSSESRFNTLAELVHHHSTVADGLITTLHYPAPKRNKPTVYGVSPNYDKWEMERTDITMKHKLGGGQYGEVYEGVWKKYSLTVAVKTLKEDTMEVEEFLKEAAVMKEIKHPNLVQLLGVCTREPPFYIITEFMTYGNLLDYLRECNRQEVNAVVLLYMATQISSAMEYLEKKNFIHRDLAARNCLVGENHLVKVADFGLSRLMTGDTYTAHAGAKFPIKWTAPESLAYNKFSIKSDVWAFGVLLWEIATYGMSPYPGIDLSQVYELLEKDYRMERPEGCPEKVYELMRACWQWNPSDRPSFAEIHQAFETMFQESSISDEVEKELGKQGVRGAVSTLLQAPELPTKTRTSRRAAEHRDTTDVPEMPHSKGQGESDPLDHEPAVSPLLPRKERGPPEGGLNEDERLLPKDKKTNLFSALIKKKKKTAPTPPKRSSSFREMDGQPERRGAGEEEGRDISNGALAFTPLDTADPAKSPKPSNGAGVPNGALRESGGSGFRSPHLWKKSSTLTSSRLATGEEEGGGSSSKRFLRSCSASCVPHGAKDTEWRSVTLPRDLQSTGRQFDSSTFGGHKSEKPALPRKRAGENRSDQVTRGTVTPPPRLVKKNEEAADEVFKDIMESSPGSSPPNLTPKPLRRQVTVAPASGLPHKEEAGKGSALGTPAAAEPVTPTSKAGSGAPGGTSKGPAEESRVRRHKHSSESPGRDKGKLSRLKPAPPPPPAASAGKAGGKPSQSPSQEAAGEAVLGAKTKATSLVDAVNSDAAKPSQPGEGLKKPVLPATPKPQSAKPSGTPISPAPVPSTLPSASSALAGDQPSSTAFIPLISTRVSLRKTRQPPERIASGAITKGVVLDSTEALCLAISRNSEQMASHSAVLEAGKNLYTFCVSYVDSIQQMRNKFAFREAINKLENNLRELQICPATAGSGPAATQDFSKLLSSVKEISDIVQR", "sequence (Q13671 whole entry, looked up)": "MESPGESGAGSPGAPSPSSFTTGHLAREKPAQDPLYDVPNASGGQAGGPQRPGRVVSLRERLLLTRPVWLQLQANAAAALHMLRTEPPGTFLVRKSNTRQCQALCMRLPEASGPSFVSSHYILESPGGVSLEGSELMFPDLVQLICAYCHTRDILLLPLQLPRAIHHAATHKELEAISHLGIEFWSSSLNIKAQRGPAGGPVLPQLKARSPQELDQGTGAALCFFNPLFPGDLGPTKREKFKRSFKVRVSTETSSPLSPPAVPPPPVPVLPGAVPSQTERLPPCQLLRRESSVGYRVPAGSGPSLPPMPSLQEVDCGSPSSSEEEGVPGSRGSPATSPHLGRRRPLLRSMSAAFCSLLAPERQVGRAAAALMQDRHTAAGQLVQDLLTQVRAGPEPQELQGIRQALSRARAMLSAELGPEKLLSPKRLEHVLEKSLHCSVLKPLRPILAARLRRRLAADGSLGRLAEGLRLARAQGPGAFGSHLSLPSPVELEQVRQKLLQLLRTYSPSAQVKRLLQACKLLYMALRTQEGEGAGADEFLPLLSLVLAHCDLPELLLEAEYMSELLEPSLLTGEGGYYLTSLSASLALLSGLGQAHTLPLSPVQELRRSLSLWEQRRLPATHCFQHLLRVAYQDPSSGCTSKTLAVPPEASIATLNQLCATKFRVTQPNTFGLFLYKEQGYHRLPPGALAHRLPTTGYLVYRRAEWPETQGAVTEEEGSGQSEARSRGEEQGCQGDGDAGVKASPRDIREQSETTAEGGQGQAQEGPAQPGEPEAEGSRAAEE", "assay": "disruptors of human Abl and Rin1 association – biochemical, TR-FRET, primary screen (AID 588664)", "details": "TR-FRET Rin1/Abl binding, at 7.35 µM, stronger effect = higher value", "values": [
      {"smiles": "COc1ccc2[nH]c3c(c2c1)CCN[C@H]3C", "inhibition": "-0.17%"},
      {"smiles": "COc1ccc(-n2nnnc2C(c2cccc3ccccc23)N2CCC(n3c(=O)[nH]c4ccccc43)CC2)cc1", "note": "(stereo not given)", "inhibition": "0.78%"},
      {"smiles": "CSCCC(c1nnnn1C(C)(C)C)N1CCC(n2c(=O)[nH]c3ccccc32)CC1", "note": "(stereo not given)", "inhibition": "19.1% (active)"},
      {"smiles": "O=c1[nH]c2ccccc2n1C1CCN(C(c2ccccc2)c2nnnn2Cc2ccccc2)CC1", "note": "(stereo not given)", "inhibition": "-0.41%"},
      {"smiles": "CCc1nnc(NS(=O)(=O)c2ccc(N=Cc3c(O)n(-c4ccccc4)c(=O)[nH]c3=O)cc2)s1", "inhibition": "4.11%"}
    ]}
  ]
}
